Assay outcomes (PubChem)
Shown are actives, neighbours in structure and some others; about 9% of the full set was active somewhere.
KinaseGlo FLuc = counter-screen: inhibitors of Kinase-Glo firefly luciferase; Q27757; Kinase-Glo luciferase, ATP luminescence, 8 min; Potency, µM (series often up to 38.3 µM), hits mostly inhibitors; 200,000 compounds, 0.28% hits; also: nearly all actives have a fitted effect of over 60% in size
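Compounds were added to a substrate mix at pH 7.2 (50 mM imidazole, 10 uM ATP, within the enzyme's linear range), followed by Kinase-Glo detection reagent; luminescence was measured after 8 minutes at ambient temperature.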
ALDH1A1 block = blocks purified human ALDH1A1 activity. P00352. Purified ALDH1A1, NADH fluorescence, propionaldehyde substrate. Potency, µM (series often up to 75.3 µM), actives largely listed as inhibitors. 220,000 compounds, 7.3% hits. AID 1030; active = well fitted inhibition curve with a large enough effect, not every such curve was filed as active; inconclusive = small, poorly fitted or top-dose-only effect, or another doubt; inactive = no such curve, though single readings can be large or run the other way
Target sequence (P00352 whole entry, looked up): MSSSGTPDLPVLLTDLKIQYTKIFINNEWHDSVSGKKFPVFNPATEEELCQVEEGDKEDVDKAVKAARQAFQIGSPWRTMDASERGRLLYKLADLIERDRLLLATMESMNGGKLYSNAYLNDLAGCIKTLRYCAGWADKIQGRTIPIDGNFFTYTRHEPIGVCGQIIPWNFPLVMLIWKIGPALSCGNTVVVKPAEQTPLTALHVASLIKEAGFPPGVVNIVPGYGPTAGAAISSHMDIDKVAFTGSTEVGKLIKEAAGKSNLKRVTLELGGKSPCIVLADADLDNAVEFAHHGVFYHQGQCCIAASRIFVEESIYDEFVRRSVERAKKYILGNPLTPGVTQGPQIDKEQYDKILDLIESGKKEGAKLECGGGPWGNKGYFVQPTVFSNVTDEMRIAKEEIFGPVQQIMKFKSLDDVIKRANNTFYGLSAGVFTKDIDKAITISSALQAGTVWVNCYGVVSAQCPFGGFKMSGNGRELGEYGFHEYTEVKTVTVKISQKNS
HTT ATP protect = cytoprotection in Huntington HTT-Q103 PC12 cell model | PC12 HTT-Q103 induced, cytoprotection, ATP luminescence, 40 h | Potency, µM (top dose mostly 56.4 µM), hits mostly activators | 230,000 compounds, 0.14% hits | AID 1471; also: nearly all actives have a fitted effect of over 45% in size
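Stable PC12 Q103-GFP cells in serum-supplemented, phenol red-free DMEM; induction by tebufenozide at 100 nM final; compound dose series; cell viability quantified luminescently from ATP.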
HTT aggregate = reduces HttQ103-GFP aggregates in PC12 cells | Potency, µM (series often up to 46.1 µM), actives largely listed as inhibitors | 220,000 compounds, 1.1% hits | PC12 HttQ103-GFP aggregates, Acumen cytometry, 40 h; also: nearly all actives have a fitted effect of over 60% in size
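Multiplexed with ATP-based cell death, this channel scores GFP aggregates in PC12 cells expressing inducible HTTex1-Q103-GFP. Induction used 100 nM tebufenozide; compounds were tested in concentration series.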
Lamin A splicing = modulators of lamin A splicing; HeLa LMNA splicing GFP/RFP minigene ratio, 48 h; AID 1487; 200,000 compounds, 0.01% hits; Potency, µM (doses to about 46.1 µM), most hits filed as inhibitors; active = well fitted inhibition curve with a large enough effect in the signal ratio, with a control signal flat, not every such curve was filed as active; inconclusive = small, poorly fitted or top-dose-only effect, or effect the other way, or a change in a side signal; the % refers to the signal ratio
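S3 HeLa stable clones carrying a lamin A-EGFP splicing minigene plus DsRed2 were seeded at 600 cells/well in Opti-MEM with 2% FBS, pin-dosed and incubated 48 h at 37°C. Acumen cytometry (488 nm) gave the GFP/RFP total-intensity ratio.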
HPGD block = HPGD (human) dehydrogenase inhibition; purified HPGD, NADH fluorescence kinetic, PGE2 substrate; Potency, µM, actives largely listed as inhibitors; 150,000 compounds, 4.3% hits; AID 894; active = well fitted inhibition curve with a large enough effect, not every such curve was filed as active; inconclusive = small, poorly fitted or top-dose-only effect, or another doubt; inactive = no such curve, though single readings can be large or run the other way
Target sequence (P15428 whole entry, looked up): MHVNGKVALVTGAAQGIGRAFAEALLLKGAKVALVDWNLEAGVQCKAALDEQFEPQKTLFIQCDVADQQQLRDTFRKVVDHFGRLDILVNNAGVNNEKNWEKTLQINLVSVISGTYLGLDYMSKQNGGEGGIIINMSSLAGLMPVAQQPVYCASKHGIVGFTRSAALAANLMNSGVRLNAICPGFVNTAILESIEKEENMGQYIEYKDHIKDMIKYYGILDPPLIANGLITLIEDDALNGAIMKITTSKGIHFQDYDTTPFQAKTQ
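20 nM HPGD preincubated 15 min at room temperature with compound in 50 mM Tris-HCl pH 8, 0.01% Tween 20. Started with 1 mM NAD+ and 30 uM prostaglandin E2; NADH fluorescence (360/450 nm) read 5 times over 30-s intervals, last minus first.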
Large screens that a line does not name were inactive. Unless noted, calls follow the shape of the dose curve; as a rule, active = well fitted curve in the direction sought with a large enough effect; inconclusive = small, poorly fitted or top-dose-only effect, or another doubt; inactive = no such curve, though single readings can be large; an effect the other way counts as inactive or inconclusive.

N=c1ccn(Cc2ccc(Cl)cc2Cl)cc1	HTT aggregate 7.1µM, Lamin A splicing inconclusive
O=C(O)CSC1=NCCN1	none (no result: HTT aggregate, Lamin A splicing)
NCc1oc(-c2ccccc2)cc1C(=O)O	ALDH1A1 block inconclusive (no result: Lamin A splicing, HPGD block)
Cn1sc(NC(=O)c2cccc(Cl)c2)nc1=O	none
O=C(c1cccs1)c1no[n+]([O-])c1C(=O)c1cccs1	ALDH1A1 block 0.28µM, HTT aggregate inconclusive, Lamin A splicing inconclusive, HPGD block 13µM
CCOC(=O)c1ccccc1NC(=O)CSc1nc(N)cc(N)n1	none
CC(C)NC(=O)N1CC2(CCN(C(=O)c3cccn3C)CC2)C1	HTT ATP protect inconclusive (no result: HTT aggregate, Lamin A splicing)
Cc1ccc(-c2nn(C)c(=O)c3ccccc23)cc1CNC(=O)c1ccco1	HTT aggregate inconclusive, HPGD block 3.5µM
CCOC(=O)CSC1=C(C#N)C(c2ccc(F)cc2)C(C(C)=O)=C(C)N1 (configuration not stated)	ALDH1A1 block 22µM, HTT aggregate inconclusive
N#Cc1cccc(NC(=O)CN2NS(=O)(=O)c3ccccc3C2=O)c1	HPGD block 16µM
CC(=O)NC(NC(=S)Nc1ccc(N=Nc2ccccc2)cc1)C(Cl)(Cl)Cl (configuration not stated)	ALDH1A1 block 13µM, HTT aggregate inconclusive, Lamin A splicing inconclusive
Cc1ccc(-c2nc3ccccc3c(=O)n2CCN2CCOCC2)cc1	none
CCOC(=O)c1c(-c2ccc(C)o2)csc1NC(=O)COC(=O)c1cccs1	ALDH1A1 block 14µM, HPGD block 22µM
Cc1ccc2[nH]c3c(c2c1)CN(C)CC3	none
N#C/C(=C\c1ccc(-c2ccc(S(=O)(=O)N3CCOCC3)cc2)o1)C(=O)NC1CC1	ALDH1A1 block inconclusive, HPGD block 14µM
O=C(O)COc1ccc(/C=C2\SC(=Nc3ccccc3)N(c3ccccc3)C2=O)cc1	ALDH1A1 block 17.8µM (no result: Lamin A splicing, HPGD block)
c1ccc2c(c1)OCC(c1nn3c(Cn4nnc5ccccc54)nnc3s1)O2 (configuration not stated)	ALDH1A1 block 11.2µM, HPGD block 10µM
CCOC(=O)N1CCN(c2c(NCc3ccccc3OC)c(=O)c2=O)CC1	ALDH1A1 block inconclusive, HPGD block 16µM
Cc1ccccc1N1CCN(C2=NC(=O)/C(=C\c3cccs3)S2)CC1	ALDH1A1 block 15.8µM, Lamin A splicing inconclusive, HPGD block 25.1µM
Cc1cc(C)nc(/N=C(/NC(=O)Nc2ccc(Cl)c(Cl)c2)Nc2cccc(Cl)c2)n1	none
Cc1cccc(C)c1N1CCN(c2nc(N(C)C)oc(=O)c2C#N)CC1	HPGD block inconclusive
CCCS(=O)(=O)c1nc(S(=O)(=O)c2ccc(C)cc2)c(NCc2ccccn2)s1	ALDH1A1 block 14µM (no result: KinaseGlo FLuc, Lamin A splicing, HPGD block)
Cn1cccc1-c1cc(C(=O)N2CCc3c([nH]c4ccccc34)C2c2ccccn2)[nH]n1 (configuration not stated)	ALDH1A1 block 12.6µM (no result: Lamin A splicing, HPGD block)
CN(c1ccc(C(=O)N2CCCCC2)cc1)S(C)(=O)=O	HTT aggregate inconclusive, HPGD block 10µM
CNC(=S)NCc1ccc2[nH]c3c(c2c1)CCCC3	ALDH1A1 block 25µM (no result: Lamin A splicing, HPGD block)
O=C(CSc1ncn(-c2ccccc2)n1)Nc1nccs1	none
O=C(N/N=C/c1coc2ccccc2c1=O)c1ccccc1Br	ALDH1A1 block 4.5µM, HTT aggregate inconclusive (no result: HTT ATP protect)
O=C(CSc1ncccn1)Nc1ncc(C(F)(F)F)cc1Cl	Lamin A splicing inconclusive (no result: HPGD block)
CCC(CO)NCc1sccc1C (configuration not stated)	ALDH1A1 block 20µM (no result: HPGD block)
Cc1cc(C)nc(SCC(=O)Nc2ccc(N3CCOCC3)c(Cl)c2)n1	ALDH1A1 block 22µM, HTT aggregate inconclusive, Lamin A splicing inconclusive
COc1ccc(CNC(=O)/C=C/c2ccco2)cc1OC	ALDH1A1 block 3.5µM, HTT ATP protect inconclusive (no result: Lamin A splicing, HPGD block)
CCN(CCNC(=O)C1CCN(Cc2nc(-c3cccc(Cl)c3)oc2C)CC1)c1ccccc1	HTT aggregate 10µM, Lamin A splicing inconclusive
COC(=O)c1ccc(C(=S)N2CCCCC2)cc1	none (no result: HPGD block)
COc1ccc(C(=O)Nn2c(SCC(=O)c3ccc(Cl)cc3)nc3ccccc3c2=O)cc1	ALDH1A1 block inconclusive
COc1ccc(-c2noc(CCC(=O)N3CCN(Cc4ccccc4)CC3)n2)cc1	ALDH1A1 block inconclusive, HTT aggregate inconclusive
CCC(C)NS(=O)(=O)c1ccc(NS(=O)(=O)c2ccccc2[N+](=O)[O-])cc1 (configuration not stated)	none (no result: Lamin A splicing, HPGD block)
C=CCn1c(N)c(C(=O)NCC2CCCO2)sc1=S (configuration not stated)	none
Cc1occc1-c1nnc(SCC(N)=O)o1	none (no result: Lamin A splicing, HPGD block)
COc1ccc(-c2noc(CSc3nc(-c4ccccc4)cc(=O)[nH]3)n2)cc1	HTT aggregate inconclusive
CCc1ccccc1NCC(=O)Nc1ccccc1C(=O)OC	ALDH1A1 block inconclusive, HTT aggregate inconclusive (no result: KinaseGlo FLuc, HPGD block)
Nc1ncc(Br)cc1N=Cc1ccccc1	HTT aggregate inconclusive, Lamin A splicing inconclusive
O=C(O)c1ccc(CSc2nc3ccccc3o2)cc1	HPGD block 28µM
CCSc1nc2c(c(=O)n(C)c(=O)n2C)n1Cc1ccc(Cl)cc1	none (no result: KinaseGlo FLuc, ALDH1A1 block, HTT aggregate, Lamin A splicing, HPGD block)
CCOC(=O)C1=C(c2ccccc2)NC(SCC(=O)NC2CCCCC2)=C(C#N)C1c1ccco1 (configuration not stated)	ALDH1A1 block 18µM, HTT aggregate inconclusive
COc1ccccc1/C=C/C(=O)NC(=S)N(C)C1CCCCC1	ALDH1A1 block inconclusive, HPGD block inconclusive
CC1=C(\C=C/C(C)=C/C=C\C(C)=C\C(=O)Nc2ccc(O)cc2)C(C)(C)CCC1	none (no result: KinaseGlo FLuc, ALDH1A1 block, HTT aggregate, Lamin A splicing, HPGD block)
COc1cc(C2NC(=S)NC(c3ccccc3)=C2C(C)=O)cc(Br)c1OCC(N)=O (configuration not stated)	ALDH1A1 block 14µM (no result: HPGD block)
Cc1c(C(=O)N/N=C/C(C)C)[nH]c2ccc([N+](=O)[O-])cc12	ALDH1A1 block 14µM, HTT aggregate 7.1µM
O=Cc1ccc(N2CCCCC2)cc1	ALDH1A1 block 1.6µM (no result: HPGD block)
COc1cc(-c2cc(C(=O)Nc3ccc(O)cc3)c3ccccc3n2)cc(OC)c1OC	none (no result: KinaseGlo FLuc, ALDH1A1 block, Lamin A splicing, HPGD block)
COc1cc(C(=S)N2CCOCC2)ccc1OS(=O)(=O)c1ccccc1[N+](=O)[O-]	ALDH1A1 block inconclusive, Lamin A splicing inconclusive, HPGD block inconclusive
CCOC(=O)c1sc2nc(NC(=O)C(C)(C)C)sc2c1C	ALDH1A1 block inconclusive, HTT aggregate 35.5µM, Lamin A splicing inconclusive, HPGD block inconclusive
O=S(=O)(c1ccccc1)n1cc(-c2ccccn2)c(N2CCOCC2)n1	none (no result: HPGD block)
O=C(NCCCN=C1NS(=O)(=O)c2ccccc21)c1ccc(S(=O)(=O)N2CCCCC2)cc1	ALDH1A1 block 14µM, Lamin A splicing inconclusive
COC(=O)c1sccc1NC(=O)Cn1nnc(-c2ccc(C)cc2)n1	none
O=C(O)/C=C/C(=O)NCCc1ccccc1	none (no result: Lamin A splicing, HPGD block)
Cc1ccc(C(=O)N(Cc2nc(-c3ccc(C)cc3)no2)C(C)C)cc1	none
Cc1ccc(S(=O)(=O)Oc2ccc(/C=C(/NC(=O)c3ccccc3)C(=O)Nc3ccccc3)cc2)cc1	ALDH1A1 block inconclusive, HPGD block inconclusive
CCN(CC)S(=O)(=O)c1ccc(N/N=C/c2cc(OC)ccc2O)nc1	HTT aggregate 2.8µM, Lamin A splicing inconclusive
COc1ccc(C(=O)C2CCCN(C(=O)c3cc(C(C)C)no3)C2)cc1F (configuration not stated)	ALDH1A1 block 1.6µM (no result: KinaseGlo FLuc, Lamin A splicing, HPGD block)
CCOc1ccccc1C(=O)N1CCC(n2nnc3cc(C(F)(F)F)ccc32)CC1	ALDH1A1 block 28µM, HTT aggregate inconclusive
CSc1nsc(N/N=C/c2ccccc2)c1C#N	ALDH1A1 block inconclusive (no result: Lamin A splicing, HPGD block)
COc1ccc(-c2csc(/C(C#N)=C(\O)CSc3nccn3C)n2)cc1OC	ALDH1A1 block 8.9µM, HTT aggregate inconclusive, HPGD block 25µM
CN(C)S(=O)(=O)c1ccc(C(=O)N2CCCC2c2nc3ccccc3s2)cc1 (configuration not stated)	none
